Screens deposited in PubChem by several laboratories.
DNA FID counter – compounds displacing fluorescent DNA intercalator, primary screen, artefact control for HCV NS3 helicase inhibitor project, biochemical, FID fluorescence. inhibition, % at 7.9 µM. DNA fluorescent intercalator displacement. actives 0.17% (n = 290,000). AID 1845, 2009; in the data active = inhibition above about 37%;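 also: 0% = vehicle and 100% = reference compound; higher means more ethidium bromide displaced from hairpin DNA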
miR-122 sensor – miR-122 Renilla sensor signal increase in Huh7, primary screen, miR-122 inhibitor project, cell-based, single point, plate reader. AID 602342, 2012. activation (reporter increase), % at 12.5 µM. actives 0.3% (n = 340,000). Huh7 miR-122 Renilla luciferase sensor, 48 h; neutral wells = 0, positive control = 100;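 active = mean replicate activation score at least 90 and every replicate individually at or above 90; inconclusive = only one of the two criteria met; inactive = neither criterion met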;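 also: higher luciferase means less miR-122 activity so hits act as miR-122 inhibitors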
Glyco luc inh – increase of ERlucT glycosylation luciferase signal, primary screen, N-linked glycosylation inhibitor project, D54 ERlucT cells, luminescence, set 2. D54 ERlucT glycosylation luciferase reporter, 24 h; percent of 100 nM tunicamycin response. actives 0.23% (n = 360,000). reporter increase, % at 12.5 µM;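 active = mean luciferase reporter signal, scaled so untreated is 0 and the glycosylation-blocking control 100, at or above a set limit in every replicate; inconclusive = mean reaches the limit but not every replicate does; inactive = mean below the limit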;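 also: luciferase carries N-glycosylation sites so blocking glycosylation raises the light; 0% = median of neutral control wells and 100% = median of 100 nM tunicamycin wells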
NRP1-CendR mod – modulators of CendR peptide binding to NRP-1, primary screen, biochemical, fluorescence polarization, uHTS; Neuropilin-1 (Homo sapiens), O14786; FAM-RPARPAR peptide binding to NRP-1; inhibition, % at 25 µM; actives 0.85% (n = 360,000); AID 602438, 2012;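 active = inhibition or corrected inhibition above about 18%, plus a signal ratio from 0.5 to 1.5, limit read from the data, passing the limit was not always enough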
Target sequence (O14786 whole entry, looked up): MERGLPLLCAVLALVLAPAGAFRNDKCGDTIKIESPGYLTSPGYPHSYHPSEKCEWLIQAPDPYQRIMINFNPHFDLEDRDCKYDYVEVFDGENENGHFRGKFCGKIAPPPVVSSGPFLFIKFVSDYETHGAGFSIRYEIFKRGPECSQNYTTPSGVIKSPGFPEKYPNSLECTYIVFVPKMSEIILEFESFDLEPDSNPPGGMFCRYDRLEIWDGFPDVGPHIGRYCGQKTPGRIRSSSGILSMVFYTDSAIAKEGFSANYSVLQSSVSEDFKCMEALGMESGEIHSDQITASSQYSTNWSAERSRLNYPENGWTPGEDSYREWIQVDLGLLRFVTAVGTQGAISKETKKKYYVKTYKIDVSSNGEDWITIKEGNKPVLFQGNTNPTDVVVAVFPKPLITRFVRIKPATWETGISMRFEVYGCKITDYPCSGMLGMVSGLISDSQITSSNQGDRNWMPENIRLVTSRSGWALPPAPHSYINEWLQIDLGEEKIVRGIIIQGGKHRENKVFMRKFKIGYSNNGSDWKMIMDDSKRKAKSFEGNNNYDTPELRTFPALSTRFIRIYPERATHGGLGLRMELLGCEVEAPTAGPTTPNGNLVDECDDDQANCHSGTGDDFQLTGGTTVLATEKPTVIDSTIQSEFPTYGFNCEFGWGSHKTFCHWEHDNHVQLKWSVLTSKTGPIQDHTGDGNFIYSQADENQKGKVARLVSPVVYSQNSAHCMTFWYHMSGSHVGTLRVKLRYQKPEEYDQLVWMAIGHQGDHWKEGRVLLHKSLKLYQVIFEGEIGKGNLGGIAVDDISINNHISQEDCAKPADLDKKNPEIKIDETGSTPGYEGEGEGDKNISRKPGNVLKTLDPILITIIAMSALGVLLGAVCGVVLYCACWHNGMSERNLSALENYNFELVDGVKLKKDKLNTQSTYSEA
RAD54 inh – inhibitors of human RAD54 branch migration, primary screen, biochemical, fluorescence, single point | AID 602329, 2012 | DNA repair and recombination protein RAD54-like (Homo sapiens), Q92698 | RAD54 Holliday junction branch migration, FAM/BHQ fluorescence | inhibition, % at 10.4 µM | actives 0.14% (n = 360,000);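 active = mean normalized replicate activity at least 40 and at least half of replicates scoring 40 or more; inconclusive = only one of the two criteria met; inactive = mean below 40 and under half of replicates reaching 40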;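 also: 0% = median of neutral control wells and 100% = median of positive control wells; inhibitors cause a drop in the FAM fluorescence signal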
RAD52 anneal inh – RAD52 DNA annealing inhibitors, primary screen, biochemical, FRET, single point, set 2 | recombinant RAD52 DNA annealing, FRET fluorescence | inhibition, % at 18.7 µM | actives 0.46% (n = 360,000) | AID 651710, 2012;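 active = every replicate showing at least 50% inhibition; inconclusive = mean inhibition at least 50% but not in every replicate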
Starred values were filed as active, the others as inactive; ? = inconclusive; . = no result shown; [ ] = another dose, or the depositor's remark. Shown are actives, neighbours in structure and some others; about 1.5% of the full set was active somewhere.

SMILES	DNA FID counter	miR-122 sensor	Glyco luc inh	NRP1-CendR mod	RAD54 inh	RAD52 anneal inh
CCOC(=O)N1CCN(S(=O)(=O)c2cc(OCC)ccc2OCC)CC1	-27	143*	-1	4	0	.
CCn1c(=O)n(CC)c2cc(N3CCCC3)c(NC(=O)c3ccccc3C)cc21	-38	-4	8	27*	8	-12
C[C@@H]1CN([C@@H](C)CO)C(=O)c2cc(C#Cc3ccccc3)cnc2O[C@@H]1CN(C)C(=O)CN(C)C	.	-6[16.7 µM]	.	.	10	27
COCCCn1c(SCC(=O)NC2CCS(=O)(=O)C2)nnc1-c1ccc(Cl)cc1 (configuration not stated)	.	.	2	23*	8	8
C[C@H]1CN([C@@H](C)CO)C(=O)c2cccc(NS(=O)(=O)c3ccc(Cl)cc3)c2O[C@@H]1CN(C)C(=O)Nc1ccccc1	.	19[16.7 µM]	.	.	-7	19
CCS(=O)(=O)c1nc(S(=O)(=O)c2ccc(Cl)cc2)c(N2CCC3(CC2)OCCO3)s1	-36	-6	-2	11	12	0
O=C(CSCc1ccccc1Br)NNC(=S)NCc1ccco1	-12	-1	-1	21*	4	-19
COc1ccc(NC(=O)N(C)C[C@H]2OCCCC[C@H](C)Oc3ccc(NS(=O)(=O)c4ccc(OC)cc4)cc3C(=O)N([C@H](C)CO)C[C@@H]2C)cc1	.	10[16.7 µM]	.	.	-1	.
C[C@@H]1CCCCO[C@H](CN(C)Cc2ccc(C(=O)O)cc2)[C@@H](C)CN([C@H](C)CO)C(=O)c2cc(NS(=O)(=O)c3ccc(Cl)cc3)ccc2O1	.	-1[16.7 µM]	.	.	-7	8
C/C=C/c1ccc2c(c1)O[C@@H](CN(C)C(=O)C1CCC1)[C@@H](C)CN([C@H](C)CO)S2(=O)=O	.	9[16.7 µM]	.	.	.	.
C#CCOCCOCCOCCNc1nc(N2CCN(C(=O)[C@H](Cc3ccc(O)cc3)n3cc(CCO)nn3)CC2)nc(N2CCN(C(=O)[C@H](Cc3ccc(O)cc3)n3cc(CCO)nn3)CC2)n1	-57	.	.	.	.	.
Cn1nnnc1SCC(=O)c1ccco1	-2	.	1	19*	3	.
O=S(Cc1cc(Sc2ccccc2)nc(-c2ccccc2)n1)c1ccccc1 (configuration not stated)	-2	7	-11	2	.	.
CCCOC(=O)C1=C(C)NC2=C(C(=O)CC(C)(C)C2)C1c1ccc(N(C)C)cc1 (configuration not stated)	-18	15	-4	-16	-2	.
COc1ccc(-c2csc(Nc3ccccc3)n2)cc1	-5	.	-9	6	.	-7
O=S(=O)(c1ccccc1)N1CCCCN2[C@H](CO)[C@H](c3ccc(-c4ccccc4F)cc3)[C@H]2C1	.	8[16.7 µM]	.	.	5	52*
Cc1ccc(NC(=O)c2ncn(CCCNCCCc3ccccc3)n2)cc1C	.	-2	24	33*	5	-3
Cc1ccc(/C=N/NC(=O)c2nnn(-c3nonc3N)c2C)o1	-12	-1	0	20*	-4	-26
O=C(C(c1ccccc1)c1ccccc1)N1CCOCC1	-3	213*	2	-4	-5	.
c1ccc(C[C@H]2COc3c4ccccc4nn32)cc1	.	.	.	26*	.	0
CN1CCN(c2ccccc2NC(=O)c2ccc(-c3cccc([N+](=O)[O-])c3)o2)CC1	-22	.	5	45*	.	.
Cc1cccc(Nc2c3c(nc4ccccc24)CCC3)c1	5	2	-1	-1	11	-4
Cc1cccc(/C=N/c2sc3c(c2C(=O)OC(C)(C)C)CCN(C)C3)c1O	-1	.	-4	31*	.	.
C#CC[N+](C)(C)CCCCCCCCCC	11	-3	40*	-10	-15	8
Cc1ccc(S(=O)(=O)N2CCC(=O)N(CCOC(=O)Nc3ccccc3C)CC2)cc1	-33	.	1	19*	-1	-4
SMILES	DNA FID counter	miR-122 sensor	Glyco luc inh	NRP1-CendR mod	RAD54 inh	RAD52 anneal inh
Cn1cc(-c2cc(C(=O)O)on2)cn1	-7	-6	-2	25*	-1	-3
O=S(=O)(NCc1ccc(F)cc1)c1ccc(-n2cccn2)cc1	-12	21	0	21*	0	-6
Cc1cc(F)ccc1S(=O)(=O)NCC(c1ccc2c(c1)OCO2)N1CCOCC1 (configuration not stated)	.	.	3	3	-4	-8
NC(Cc1ccccc1)c1csc(NC(=O)Nc2ccccc2Oc2ccccc2)n1 (configuration not stated)	.	-18	-5	-10	-5	-30
C=C1CCN([C@@H](CC(C)C)C(=O)NCc2ccc(Cl)c(Cl)c2)S(=O)(=O)c2ccccc21	.	-5	-7	32*	-2	-13
COc1ccc(CN(C)C[C@@H]2Oc3ccc(NS(=O)(=O)c4c(C)noc4C)cc3CC(=O)N([C@H](C)CO)C[C@@H]2C)cc1	.	0[16.7 µM]	.	.	.	13
CC(C)[C@H](COC=O)NC(=O)[C@H]1O[C@@H](n2ccc(N)nc2=O)[C@H](O)[C@@H]1O	.	1	4	-10	-16	-24
Cc1cc(O)c(C(C)C)cc1N=Nc1ccccc1C(=O)O	-26	190*	0	-80	-4	-50
C[C@@H]1CCCCO[C@H](CN(C)C(=O)Nc2ccc3c(c2)OCO3)[C@H](C)CN([C@@H](C)CO)C(=O)c2cc(NC(=O)C3CCCCC3)ccc2O1	.	6[16.7 µM]	.	.	4	-9
COc1ccccc1N1CCN(C(=O)c2ccc(Cn3c(=O)[nH]c4ccsc4c3=O)cc2)CC1	-16	118*	0	-3	3	2
Cc1noc(C)c1S(=O)(=O)N(C)C[C@@H]1OCCCC[C@@H](C)Oc2ccc(NS(=O)(=O)c3cccs3)cc2C(=O)N([C@@H](C)CO)C[C@@H]1C	.	5[16.7 µM]	.	.	-3	19
CCC(=O)Nc1ccc2c(c1)C(=O)N(C)C[C@H](OC)[C@H](C)CN(C(=O)C1CC1)[C@H](C)CO2	.	.	.	.	3	-3
O=C(Nc1nnc(COc2ccc(Br)cc2)s1)c1ccco1	1	1	1	6	-6	-11
CC1COCC(C)N1C1=C(Cl)C(=O)c2ccccc2C1=O (configuration not stated)	.	.	34*	22	-4	-30
CCC(C)(C)NC(=O)C(c1ccco1)N(C(=O)c1csnn1)c1cccc(F)c1 (configuration not stated)	-14	3	1	34*	7	.
C[C@H](CO)N1C[C@H](C)[C@H](CN(C)C(=O)Nc2ccc(C(F)(F)F)cc2)Oc2ncc(/C=C/c3ccccc3)cc2C1=O	.	.	.	.	-2	8
CC(=O)Nc1ccc(S(=O)(=O)Nc2ccc(S(=O)(=O)N3CCCCCC3)cc2)cc1	4	21	-2	0	0	.
